The list is not random: actives were taken first. Their share in the collection is about 21%.
CYP2C19 act: activators of human cytochrome P450 2C19; recombinant CYP2C19, luciferin-H EGE luminescence; active compounds read high; 0 = fully inhibited enzyme, 1 = untreated enzyme; 96,000 tested, under 10 active; activation factor at 5 µM;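 active means activation factor of at least 2 at 5 µM in the primary screen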
CYP2C19 inh: human CYP2C19 inhibition. CYP2C19 Supersomes, luciferin-H EGE luminescence, 30 min. inhibition, % at 5 µM. 96,000 compounds, 21% hits;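 active means CYP2C19 inhibition above a set limit at 5 µM in the primary screen, cut at about 50% in these data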
CYP2C9 activ: CYP2C9 (human) activation. P11712. activation factor at 5 µM. 96,000 compounds, 1.4% hits. recombinant CYP2C9, luciferin-H conversion, luminescence; active compounds read high; factor 1 = untreated enzyme, 0 = blocked;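 active means activation factor of 2 or more for CYP2C9 at a 5 µM dose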
Target sequence (P11712 whole entry, looked up): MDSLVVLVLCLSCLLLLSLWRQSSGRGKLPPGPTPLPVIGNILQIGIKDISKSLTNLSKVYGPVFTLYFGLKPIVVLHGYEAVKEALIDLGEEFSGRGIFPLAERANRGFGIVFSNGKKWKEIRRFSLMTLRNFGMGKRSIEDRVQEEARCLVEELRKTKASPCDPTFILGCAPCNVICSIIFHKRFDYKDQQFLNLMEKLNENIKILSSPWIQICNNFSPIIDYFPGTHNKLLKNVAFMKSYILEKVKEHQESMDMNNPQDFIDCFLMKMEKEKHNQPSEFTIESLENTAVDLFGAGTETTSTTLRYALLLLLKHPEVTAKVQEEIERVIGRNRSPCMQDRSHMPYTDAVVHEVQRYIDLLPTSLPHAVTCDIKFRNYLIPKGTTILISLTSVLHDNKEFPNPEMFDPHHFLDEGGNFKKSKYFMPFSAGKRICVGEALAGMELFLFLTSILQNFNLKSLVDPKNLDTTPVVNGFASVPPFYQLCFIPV
CYP2C9 inh: blocks human cytochrome P450 2C9. P11712. 96,000 compounds, 20% hits. AID 777. CYP2C9 Supersomes, luciferin-H conversion, luminescence. inhibition, % at 5 µM;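 active means blocking of liver enzyme CYP2C9 beyond about 50% at 5 µM, limit read from the data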
MRP reversal: compounds reversing MRP-mediated drug resistance; H69AR cells + 2 uM doxorubicin, CellTiter-Glo, 72 h; differential viability (reversal), % at 10 µM; 85,000 compounds, 0.04% hits; AID 602;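 active means viability drop by adding the cancer drug above about 55%, with treated viability meeting a 40% cutoff, limit read from the data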;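 further: larger differential means the compound sensitizes cells more to doxorubicin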
MRP1 act: MRP-1 activation; H69AR cells + doxorubicin, viability rescue, CellTiter-Glo; viability increase, % at 10 µM; 140,000 compounds, 0.61% hits; AID 799;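 active means viability gain under doxorubicin at or above a set limit, the compound median plus 3 SD, cut at about 4.7% in these data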;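 further: MRP-1 overexpressing cells given doxorubicin 25 µM after compound pretreatment; 18-22 h compound pretreatment then 72 h with doxorubicin before readout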
Large screens that a line does not name were inactive.

O=C(CC(=O)NC1CCCCC1)N/N=C/c1ccc(Cl)cc1	none (no result: CYP2C19 act, CYP2C19 inh, CYP2C9 activ, CYP2C9 inh, MRP reversal)
N#CCSc1nc2ccccc2c(=O)n1CCC(=O)NCCc1ccccc1	none
CCOC(=O)c1c(C)c(C(=O)N2CCCCCC2)c(C)n1CC	CYP2C19 inh 67
O=C(Cc1ccc(F)cc1)Oc1ccc(C(=S)N2CCCC2)cc1	none (no result: CYP2C19 act, CYP2C19 inh, CYP2C9 activ, CYP2C9 inh, MRP reversal)
CC(C)(C)c1nc(SCC(=O)Nc2nc3c(s2)CCCC3)c2ccccc2n1	none (no result: MRP reversal)
Nc1cccc(-n2nncc2-c2ccccc2)c1	none
COc1ccccc1NC(=O)c1ccc(NS(=O)(=O)c2c(C)noc2C)cc1	none (no result: MRP reversal)
CCOC(=O)c1c(C(F)(F)C(F)(F)C(F)(F)C(F)(F)F)n[nH]c1C	CYP2C19 inh 95, CYP2C9 inh 92
O=S(=O)(c1cccc2c(S(=O)(=O)N3CCCC3)cccc12)N1CCCC1	none
O=C(CCn1c(=O)[nH]c2ccsc2c1=O)NCCc1ccc(Cl)cc1	CYP2C19 inh 70 (no result: MRP reversal)
COc1ccc(NC(=O)CSc2nc3c(c(-c4cccs4)c2C#N)CN(C)CC3)cc1OC	CYP2C9 inh 64 (no result: MRP reversal)
CN/C(=C/[N+](=O)[O-])NCCSCc1ccc(CN(C)C)o1	none (no result: CYP2C19 act, CYP2C19 inh, CYP2C9 activ, CYP2C9 inh)
O=C(N/N=C/CCc1ccccc1)c1ccc(CN2c3cccc4cccc(c34)S2(=O)=O)cc1	none (no result: CYP2C19 act, CYP2C19 inh, CYP2C9 activ, CYP2C9 inh, MRP reversal)
CC(=O)n1nc(-c2ccco2)nc1SCc1ccccc1	CYP2C19 inh 66
COC(=O)c1ccc(NC(=O)CNCc2ccncc2)cc1	none (no result: CYP2C19 act, CYP2C19 inh, CYP2C9 activ, CYP2C9 inh, MRP reversal)
CC(C)(C)n1nnnc1C(c1cccs1)N(Cc1ccc(Cl)cc1)CC1CCCO1 (stereo not drawn)	none
CCOC(=O)N1CCC(n2c(SCC(=O)Nc3ccccc3OC)nc3ccccc3c2=O)CC1	CYP2C19 inh 90, CYP2C9 inh 95
CC(NCc1ccccc1)C1COc2ccccc2O1 (stereo not drawn)	CYP2C19 inh 52
Cc1ccc(-c2cc(NC(=O)CCl)n(-c3ccccc3)n2)cc1	CYP2C19 inh 96, CYP2C9 inh 75
COc1ccc(S(=O)(=O)N2CCCN(S(=O)(=O)c3ccc(OC)c(C)c3)CC2)cc1C	none (no result: CYP2C19 act, CYP2C19 inh, CYP2C9 activ, CYP2C9 inh)
COc1ccc(CNc2ccc3c(c2)ncn3-c2ccccc2OC)cc1	CYP2C19 inh 52, CYP2C9 inh 54
Cc1ccc(C)c(NC(=O)Cn2nnc(C(=O)NCc3cccs3)c2N)c1	none (no result: MRP reversal)
COc1cccc(OC)c1C(=O)N1CCN=C1SCc1cccnc1	none
Cc1nc(-c2ccccc2)cc(N2CCCC2)n1	CYP2C19 inh 51.3 (no result: MRP reversal)
Cc1ccc2c3c1C(=O)C(=O)N3C(C)(C)CC2C (stereo not drawn)	none (no result: MRP reversal)
COc1ccc(S(=O)(=O)NCCCN2CCOCC2)c2ccccc12	CYP2C19 inh 97
Cc1ccc(N=C(c2cccs2)N2CCOCC2)cc1	CYP2C19 inh 73
Cc1nn(-c2ccccc2)c(N2CCCC2)c1/C=N/n1cnc2scc(-c3ccccc3)c2c1=O	none
Cc1cc(NC(=O)c2cc(C3CC3)on2)no1	none (no result: CYP2C19 act, CYP2C19 inh, CYP2C9 activ, CYP2C9 inh, MRP1 act)
COc1ccc(S(=O)(=O)Nc2cc(C)ccn2)cc1	none
COc1cc(NC(=S)NCc2ccco2)cc(OC)c1	CYP2C19 inh 67 (no result: MRP reversal)
CC(=O)c1ccc(N2CCN(c3ccc(C(F)(F)F)cn3)CC2)cc1	MRP1 act 7.8 (no result: CYP2C19 act, CYP2C19 inh, CYP2C9 activ, CYP2C9 inh, MRP reversal)
CCOC(=O)c1c(NC(=O)c2ccco2)sc2c1CCCC2	CYP2C9 inh 55.8
CCN(CC)S(=O)(=O)c1cccc(C(=O)OCC(=O)C23CC4CC(CC(C4)C2)C3)c1	CYP2C9 inh 74
CCOC(=O)c1[nH]c2ccc(F)cc2c1NC(=O)CN1CCN(C/C=C/c2ccccc2)CC1	CYP2C19 inh 52, CYP2C9 inh 59
Cc1onc(-c2ccccc2)c1C(=O)N/N=C/c1cccc(O)c1	none (no result: CYP2C19 act, CYP2C19 inh, CYP2C9 activ, CYP2C9 inh, MRP reversal)
COc1ccc(C)cc1C(=O)CCC(=O)Nc1ccccc1N1CCOCC1	CYP2C19 inh 81, CYP2C9 inh 82
CSc1ccccc1NC(=O)COc1ccccc1Cl	CYP2C19 inh 77, CYP2C9 inh 59 (no result: MRP reversal)
CCc1c(C(=O)NCCc2ccc(OC)c(OC)c2)[nH]c(C)c1C(C)=O	none
COC(=O)c1ccc(NC(=O)CN(c2ccc(OC)cc2)S(C)(=O)=O)cc1	CYP2C9 inh 67
N#Cc1c(NC(=O)CSc2nnc(-c3ccccc3)o2)sc2c1CCCC2	none (no result: MRP reversal)
CS(=O)(=O)N(CC(=O)Nc1ccccc1Sc1ccccc1)c1ccc(F)cc1	CYP2C9 inh 61 (no result: MRP reversal)
COC(=O)C1CCN(S(=O)(=O)c2ccc(OC)cc2)CC1	CYP2C19 inh 89
O=C(CN1CCC(n2nnc3cc(F)ccc32)CC1)NC1CCCCC1	CYP2C19 inh 58, CYP2C9 inh 60
CS(=O)(=O)N(CC(=O)Nc1cccnc1)c1ccc2c(c1)OCO2	CYP2C19 inh 58.4 (no result: MRP reversal)
O=C(COc1cccc(OC(F)F)c1)Nc1ccc(SC(F)F)cc1	CYP2C19 inh 81 (no result: MRP reversal)
Cc1cc(C)cc(OCC(=O)OCC(=O)c2c(N)n(C)c(=O)n(C)c2=O)c1	none
Oc1c(Cl)cc(Cl)cc1C(C#Cc1ccccc1)N1CCOCC1 (stereo not drawn)	CYP2C9 inh 67.0 (no result: MRP reversal)
COc1ccc(OC)c(NC(=O)CN(c2ccc(OC)c(Cl)c2)S(C)(=O)=O)c1	CYP2C9 inh 63
C=CCn1c(SCc2csc(-c3ccc(Cl)cc3)n2)nnc1-c1ccccc1OC	none (no result: CYP2C19 act, CYP2C19 inh, CYP2C9 activ, CYP2C9 inh, MRP reversal)
O=C(C1CCN(S(=O)(=O)c2ccc(Cl)cc2)CC1)N1CCOCC1	none
Cc1ccc(CNC(=O)c2cnccn2)cc1	none (no result: CYP2C19 act, CYP2C19 inh, CYP2C9 activ, CYP2C9 inh, MRP reversal)
CCOc1ccccc1NC(=O)C1CCCN(S(=O)(=O)c2cccc3cccnc23)C1 (stereo not drawn)	none
CCNC(=O)CSc1nc2ccccc2c(=O)n1CCCOC(C)C	CYP2C19 inh 76.4, CYP2C9 inh 61.7
CCOc1cc(S(=O)(=O)Nc2ccccc2CC)ccc1Cl	CYP2C19 inh 82
COC(=O)c1cc(Br)c(=O)n(-c2ccc(C(C)=O)cc2)c1	none (no result: MRP1 act)
CCN1CCN(S(=O)(=O)Cc2ccccc2)CC1	CYP2C19 inh 52
C=CCN1C(=O)C(C)(C)N(C(C)=O)c2ccccc21	none (no result: CYP2C19 act, CYP2C19 inh, CYP2C9 activ, CYP2C9 inh, MRP reversal)
COc1ccccc1NC(=O)CSc1nnc(Cc2ccccc2)o1	none
CC(C(=O)NCc1ccc2c(c1)OCO2)N1c2cccc3cccc(c23)S1(=O)=O (stereo not drawn)	CYP2C19 inh 82, CYP2C9 activ 2.7
CCC(=O)Nc1cc(C(C)(C)C)ccc1C(C)=O	none (no result: CYP2C19 act, CYP2C19 inh, CYP2C9 activ, CYP2C9 inh, MRP reversal)
Cc1cc(N2CCCC2=O)cc(C)c1S(=O)(=O)NCCOc1ccccc1	CYP2C19 inh 88.4, CYP2C9 inh 91.5
O=C(CC1OC(=O)c2ccccc21)c1ccco1 (stereo not drawn)	none
COc1ccccc1NC(=O)C1=C(C)N(c2ccccc2)C(=S)NC1c1cccc(C(F)(F)F)c1 (stereo not drawn)	CYP2C19 inh 92, CYP2C9 inh 96 (no result: MRP reversal)
Cc1cc(NC(=O)c2c(Br)c(C)nn2C)no1	none (no result: CYP2C19 act, CYP2C19 inh, CYP2C9 activ, CYP2C9 inh, MRP reversal)
COc1ccc(NC(=O)CCC2CCCC2)cc1OC	CYP2C19 inh 95

Assay outcomes from PubChem BioAssay.
